In PubChem BioAssay:

Columns and labels:
[1] = target: Tumor necrosis factor receptor superfamily member 10B (Homo sapiens) (UniProt O14763); assay: caspase-8 TRAIL sensitization, hit retest, confirmation, cell-based, NB7+caspase-8, with/without TRAIL, luminescence panel (AID 651596); settings: NB7 neuroblastoma + caspase-8, TRAIL sensitization, luminescence viability, with TRAIL, mean of runs, at 10 µM, stronger effect = higher value
[2] = as above; settings: NB7 neuroblastoma + caspase-8, without TRAIL, luminescence viability, without TRAIL, mean of runs, at 10 µM

Sequence of Tumor necrosis factor receptor superfamily member 10B (Homo sapiens) (O14763 whole entry, looked up): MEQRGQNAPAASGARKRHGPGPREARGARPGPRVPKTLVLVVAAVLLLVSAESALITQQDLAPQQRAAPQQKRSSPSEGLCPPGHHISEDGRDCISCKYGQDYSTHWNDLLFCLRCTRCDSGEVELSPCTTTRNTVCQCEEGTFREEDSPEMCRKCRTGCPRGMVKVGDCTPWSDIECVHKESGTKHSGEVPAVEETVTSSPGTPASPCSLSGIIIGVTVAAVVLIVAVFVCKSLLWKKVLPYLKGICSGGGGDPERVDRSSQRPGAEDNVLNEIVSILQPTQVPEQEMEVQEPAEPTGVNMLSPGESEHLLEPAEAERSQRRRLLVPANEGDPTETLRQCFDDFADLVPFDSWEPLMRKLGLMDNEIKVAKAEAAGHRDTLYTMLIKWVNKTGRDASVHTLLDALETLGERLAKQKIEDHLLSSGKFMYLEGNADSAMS

| Compound | activity [1] [%] | activity [2] [%] |
| --- | --- | --- |
| CN1CCN(Cc2nc3ccccc3c(=O)n2Cc2nc(-c3ccc4ccccc4c3)cs2)CC1 | 67.3 | 91.5 |
| CCc1ccc(C(=O)Cn2ncc(Cl)c(Cl)c2=O)cc1 | 99.2 | 99.4 |
| O=[N+]([O-])c1ccc(-c2nc(C(Cl)Cl)c3ccccc3n2)cc1 | 56.8 | 96.3 |
| COc1ccccc1NC(=O)Nc1ccc2c(c1)nc(C)n2C | 77 | 73.8 |
| COC(=O)Cn1c(=O)c(C(=O)CCl)c(N)n(Cc2ccccc2)c1=O | 93.6 | 94.7 |
| O=C(N/N=C/C(Cl)=C/c1ccccc1)c1ccccn1 | 61.2 | 42.8 |
| COc1ccc(-c2cc3ccccc3c(=O)o2)cc1 | 49.4 | 56.6 |
| Cc1cccc(N2CCN(C(=S)Nc3ccc4nc(N5CCN(C)CC5)cc(C)c4c3)CC2C)c1 (centres undefined) | 75.8 | 98 |
| Cc1onc(C(=O)N2CCC(Cc3ccccc3)CC2)c1[N+](=O)[O-] | 97.8 | 98.1 |
| CC(=O)c1sc(NC(=O)c2cc(=O)c3ccccc3o2)nc1C | 51.1 | 50.8 |
| COc1ccccc1NC(CC(=O)c1ccccc1)C(=O)OCC(=O)c1ccc(C)c(C)c1 (centres undefined) | 73.5 | 66.2 |
| CCOC(=O)c1cn2nc(N3CCCCC3)ccc2n1 | 52.5 | 72.9 |
| Cc1ccn2cc(-c3cccc(NC(=O)CCC(=O)O)c3)nc2c1 | 70.5 | 60.1 |
| CCCc1ccc(C(=O)NC(=O)c2ccccc2O)cc1 | 78.6 | 75.5 |
| O=c1[nH]c(/C(=N\O)c2ccccc2)no1 | 88.8 | 89.6 |
| COC(=O)c1c(NC(=O)COc2ccc(Cl)cc2)sc2c1CC(C)(C)NC2(C)C | 81.2 | 93.9 |
| Cc1ccc(-c2nc3cc(N)ccc3o2)cc1 | 69.2 | 60 |
| CCCc1cc(C(=O)N/N=C/c2ccc(CC)s2)c2ccccc2n1 | 68.8 | 56.9 |
| N/C(Cc1ccc(Cl)cc1)=N\OC(=O)c1cccc2ccccc12 | 99 | 97.5 |
| c1ccc2nc3c(nc2c1)[nH]c1ccccc13 | 45.7 | 44.5 |
| CCOC(=O)c1sc(N(Cc2ccccc2)C(=O)CCl)nc1C | 99.1 | 76.5 |
| Cc1ccc2nc(NC(=O)c3ccc(-c4nc5ccccc5s4)s3)sc2c1 | 56.8 | 17 |
| COc1cccc(C=Cc2nccc3ccccc23)c1OC | 69.2 | 67.1 |
| Cc1ccc(/C(N)=N/OC(=O)c2ccc(C)cc2Cl)cc1 | 97.3 | 96.4 |
| C/C(=N\NC(=O)c1ccccn1)c1ccc(Cl)cc1 | 44 | 46 |

| Compound | activity [1] [%] | activity [2] [%] |
| --- | --- | --- |
| Cc1nc2c(ccc3nc(NC(=O)c4ccc5c(c4)OCCO5)sc32)s1 | 82.8 | 84.3 |
| COc1ccc(C(=O)Nc2ccc3[nH]ncc3c2)cc1 | 78.3 | 77.1 |
| CCCCCCc1cc2cc(C(=O)Nc3ccccc3)c(=O)oc2cc1O | 72.8 | 65.2 |
| CCOC(=O)CNC(=O)CSc1nnc(NC(=O)c2ccc(C)cc2)s1 | 94.5 | 92.5 |
| O=C(Cc1ccsc1-c1ccccc1)NO | 73.4 | 72.3 |
| CC(C)c1ccc(NC(=O)CSc2ncccc2C(=O)Oc2cccc([N+](=O)[O-])c2)cc1 | 68.1 | 61.5 |
| N#Cc1ccccc1N/C=C/C(=O)c1ccc(Cl)cc1 | 48.7 | 53.1 |
| NC(=O)c1ccccc1NC(=O)/C=C/c1ccccc1 | 67.8 | 70.7 |
| C=CCN=c1scc(-c2ccccc2)n1/N=C/c1ccccn1 | 37.6 | 24.8 |
| COC(=O)c1ccc2nc(NC(=O)C(C)(C)C)sc2c1 | 93.2 | 91.2 |
| O=C(CCl)N(c1ccccc1)c1c[nH]c2ccccc12 | 99.5 | 99 |
| CC(C)c1ccc(OCc2cccc(C(=O)N/N=C/c3cccnc3)c2)cc1 | 47.6 | 45.3 |
| COc1ccc(/C=C(\C#N)C(=O)OCC(=O)Nc2ccc(-c3nc4ccc(C)cc4s3)cc2)cc1 | 42.9 | 27.9 |
| CSCCC(NC(=O)c1ccc(Cl)c([N+](=O)[O-])c1)C(=O)N1CCN(C/C=C/c2ccccc2)CC1 (centres undefined) | 36.3 | 24.4 |
| COc1ccc(/C=C2/Sc3ccc(C(=O)NCCN4CCCCCC4)cc3NC2=O)cc1 | 67.8 | 94.7 |
| CN(C)c1ccc(/C=N/NC(=O)c2ccco2)cc1 | 50.2 | 31.4 |
| CCOc1ccc(OCc2cccc(C(=O)N3CCOCC3)c2)cc1 | 58.8 | 55.5 |
| Cc1cc(C)c2c(c1)/C(=C/C(=O)c1ccc(Br)s1)C(=O)N2 | 91.8 | 98 |
| CC(=C/c1ccccc1)/C=N/NC(=O)c1ccccn1 | 87.2 | 85.2 |
| Fc1ccc(-c2nnc(-c3ccc(Cl)cc3Cl)o2)cc1 | 85.4 | 84.5 |
| CCOC(=O)C1=CCN(S(=O)(=O)c2ccccc2C)C1c1ccc(Cl)cc1 (centres undefined) | 10.1 | -8.28 |
| CCCn1c(C)cc(C(=O)COC(=O)c2ccc[nH]c2=O)c1C | 49 | 49.6 |
| CCOC(=O)c1cccc(N2C(N)=NC(N)=NC2(C)C)c1 | 52.6 | 69.5 |
| C=C1CCc2c([nH]c3ccc(OCC(C)C)cc23)C1=O | 91.8 | 99.2 |
| Brc1ccc(-c2nc(N/N=C/c3cccnc3)c3ccccc3n2)cc1 | 93.5 | 89.7 |

| Compound | activity [1] [%] | activity [2] [%] |
| --- | --- | --- |
| Cc1cccc(/C(N)=N/OC(=O)c2cccc3ccccc23)c1 | 89.5 | 71 |
| O=C(CNC(=O)c1ccccc1F)N/N=C/c1cc(Br)ccc1OC(=O)/C=C/c1ccco1 | 3.4 | 20.8 |
| CN1CCN(c2nc(-c3ccc(C(C)(C)C)cc3)nc3ccccc23)CC1 | 67.9 | 69.6 |
| Cc1cc(=O)n2[nH]c(-c3ccc(F)cc3)nc2n1 | 44.8 | 42.6 |
| O=C(Nc1nc2cc3c(cc2s1)OCO3)c1ccco1 | 79.5 | 93.1 |
| Cc1ccc(S(=O)(=O)NC(=O)NC2=NC(C)(C)N(c3ccc(Cl)c(Cl)c3)C(N)=N2)cc1 | 77.4 | 84.2 |
| Cc1cc(C(=O)Nc2sc3c(c2C#N)CCCC3)no1 | 53 | 52.5 |
| Nc1ncnc2c(C3OC(CO)C(O)C3O)c[nH]c12 (centres undefined) | 95.2 | 98.7 |
| Cn1cnc(Sc2ncnc3nc[nH]c23)c1[N+](=O)[O-] | 62.5 | 72.5 |
| COc1ccccc1C(=O)NNC(=O)c1cccc(O)c1 | 44.2 | 48.4 |
| COc1ccc(NC(=O)c2ccc(C)cc2)cc1 | 66.1 | 60.3 |
| CCc1cc2c(=O)[nH]c(-c3ccccn3)nc2s1 | 35.9 | 41 |
| C=CCOc1ccccc1CN(C(=O)CCl)c1ccc2c(c1)OCO2 | 99 | 98.1 |
| CCC[C@H](CN[C@@H](CNC)[C@H](C)CC)NCCc1cc(C(F)(F)F)cc(C(F)(F)F)c1 | 65.7 | 96.1 |
| Nc1nc(N)c2cc(S(=O)(=O)c3cccc(C(F)(F)F)c3)ccc2n1 | 60.4 | 76.5 |
| Cc1cc(C)cc(NS(=O)(=O)c2ccc3[nH]cc(C(=O)NCc4ccco4)c(=O)c3c2)c1 | 80 | 85.3 |
| Cn1cnc([N+](=O)[O-])c1Sc1nc(N)nc2c1ncn2C1OC(CO)C(O)C1O (centres undefined) | 66.8 | 75.4 |
| CC(=O)Nc1cccc(-c2csc(Nc3ccc(C)cn3)n2)c1 | 49.5 | 30.4 |
| CCOc1ccc(/C=N/NC(=O)c2ccccc2NC(=O)c2ccc(OC)cc2)cc1 | 72.6 | 57.7 |
| COc1ccc(NC(=O)c2ccccn2)cc1 | 75 | 69.8 |
| O=C(CCl)N1c2ccccc2CCc2ccccc21 | 99.8 | 99.7 |
| O=C(COc1ccc2ccccc2c1)Nc1nccs1 | 58 | 55.8 |
| Cc1cccc(Nc2nc(N)nc(CCl)n2)c1C | 99 | 98.3 |
| CSc1ccc(/C=N/NC(=O)c2cccc(O)c2)cc1 | 78.8 | 71 |
| NC(=S)NN=C1c2ccccc2-c2c(F)c(F)c(F)c(F)c21 | 72.1 | 71.4 |

| Compound | activity [1] [%] | activity [2] [%] |
| --- | --- | --- |
| C(=Cc1nc2ccccc2o1)c1ccc2c(c1)OCO2 | 86.1 | 84 |
| C/C(=N/NC(=O)c1ccccn1)c1ccco1 | 35.1 | 41.5 |
| COCCn1c(C)cc(C(=O)COC(=O)c2n[nH]c3ccccc23)c1C | 88.7 | 86.9 |
| CCC(C(=O)O/N=C(\N)c1ccccc1)c1ccccc1 (centres undefined) | 81.9 | 81.6 |
| O=C(Nc1ccc2nc3ccccc3nc2c1)c1ccccc1 | 47 | 32.9 |
| c1cncc(-c2nc3cc4ccccc4cc3[nH]2)c1 | 66.7 | 57.3 |
| C/C(=N\NC(=O)c1ccc(O)cc1)c1cccc(NC(=O)c2ccc(Cl)cc2)c1 | 74.3 | 77.2 |
| C#Cc1ccc(NC(=O)C2(C)CCN2C(=O)c2ccccc2CCc2ccccc2)cc1 (centres undefined) | 91.2 | 95.9 |
| COc1ccc(Oc2c(Cl)cnn(-c3ccc(C)cc3)c2=O)cc1 | 96.9 | 89.9 |
| Cc1ccc2nc(-c3ccc(NC(=O)C4CCCO4)cc3)[nH]c2c1 (centres undefined) | 72.2 | 71.9 |
| CCCCN(C)C(=O)c1cc2cc3ccc(OC)cc3nc2s1 | 69.9 | 70.3 |
| Cc1ccc(C(=O)N/C(=C\c2ccc(-c3ccccc3[N+](=O)[O-])o2)C(=O)NCCCN2CCOCC2)cc1 | 24.6 | 48.9 |
| COc1ccc2c(=O)cc(-c3ccccc3)n(C)c2c1 | 56.4 | 60.1 |
| CCOC(=O)c1cccc(NC(=O)/C=C/c2ccc3c(c2)OCO3)c1 | 78.9 | 78.7 |
| O=C1c2cccc3c([N+](=O)[O-])ccc(c23)C(=O)N1c1ccccn1 | 91.4 | 99.4 |
| N/C(=N\OC(=O)c1ccc(Cl)cc1)c1ccn[nH]1 | 94.7 | 91 |
| Cc1cc(C)cc(C(=O)O/N=C(\N)c2ccc(Br)cc2)c1 | 89.5 | 89.5 |
| CCS(=O)(=O)c1ncc(Cl)c(C(=O)Nc2ccc(S(=O)(=O)N3CCC(C)CC3)cc2)n1 | 95.2 | 98.8 |
| Cc1ccc(-c2cc(C(=O)N3CCCC3)no2)cc1 | 73.3 | 67 |
| O=C(OCc1cc(=O)oc2cc(O)ccc12)c1cc(S(=O)(=O)N2CCOCC2)ccc1F | 84.1 | 70.9 |
| COc1ccc(/C(N)=N/OC(=O)c2ccc3c(c2)OCO3)cc1OC | 94.2 | 95.1 |
| Nc1c(-c2ccccc2)cnc2c(-c3ccccc3)cnn12 | 73.7 | 77.2 |
